# EPAC2 antag: human EPAC2 antagonism, validation | 16,000 compounds, 1.7% hits | Potency, µM (top dose mostly 112 µM), for the others: top-dose activity, negative = inhibition, usual class: inhibitors | Q8WZA2 | EPAC2 Rap1B BODIPY-GDP exchange, fluorescence | AID 1645886;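 note: 100% = activation by cAMP agonist control; nearly all actives have a fitted effect of over 40% in size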
#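 Normalized against a 6.5 mM cAMP agonist control, compounds were tested on 100 nM EPAC2 exchanging Rap1B-bound BODIPY-GDP (250 nM) for 50 uM GDP. Fluorescence drop (ex 480, em 540 nm) was tracked at room temperature over 30 min at 5-min intervals.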
# EPAC1 ag val: validation of human EPAC1 agonists | EPAC1 Rap1b BODIPY-GDP exchange, fluorescence | Potency, µM, for inactives: max response, positive = active, most hits filed as activators | 16,000 compounds, 1% hits | AID 1645883; note: nearly all actives have a fitted effect of over 70% in size
# Target sequence (O95398 whole entry, looked up): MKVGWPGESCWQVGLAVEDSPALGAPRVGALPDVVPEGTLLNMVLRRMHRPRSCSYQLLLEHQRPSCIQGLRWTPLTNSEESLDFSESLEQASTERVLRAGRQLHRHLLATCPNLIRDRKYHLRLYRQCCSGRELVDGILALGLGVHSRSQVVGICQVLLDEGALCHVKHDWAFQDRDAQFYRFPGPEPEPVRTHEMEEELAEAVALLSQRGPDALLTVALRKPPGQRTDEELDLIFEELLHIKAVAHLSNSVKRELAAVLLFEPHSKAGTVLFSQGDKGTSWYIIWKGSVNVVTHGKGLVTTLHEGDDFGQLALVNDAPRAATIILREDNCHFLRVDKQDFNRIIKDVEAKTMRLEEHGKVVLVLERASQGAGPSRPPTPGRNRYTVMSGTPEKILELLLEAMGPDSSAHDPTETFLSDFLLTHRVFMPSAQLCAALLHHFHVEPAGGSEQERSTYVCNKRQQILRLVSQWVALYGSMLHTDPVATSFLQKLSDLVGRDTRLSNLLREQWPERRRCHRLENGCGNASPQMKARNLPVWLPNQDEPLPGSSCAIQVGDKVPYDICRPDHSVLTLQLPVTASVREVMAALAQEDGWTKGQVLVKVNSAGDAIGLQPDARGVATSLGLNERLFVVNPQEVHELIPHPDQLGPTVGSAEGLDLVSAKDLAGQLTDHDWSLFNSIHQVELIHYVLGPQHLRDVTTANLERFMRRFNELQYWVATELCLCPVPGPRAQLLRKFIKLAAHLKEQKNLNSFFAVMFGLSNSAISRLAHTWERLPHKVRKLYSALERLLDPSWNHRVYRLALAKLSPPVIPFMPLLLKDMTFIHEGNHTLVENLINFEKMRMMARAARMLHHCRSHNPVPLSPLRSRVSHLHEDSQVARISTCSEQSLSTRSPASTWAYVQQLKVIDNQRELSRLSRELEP
# Active calls of the source: *; i = inactive; ? = inconclusive; ! = a repeat was not active; [ ] = remark or other dose. A selection: hits, their analogues and other compounds. The true share with any hit is near 3.1%. Calls come from the whole dose curve; as a rule, active = well fitted curve in the direction sought with a large enough effect; inconclusive = small, poorly fitted or top-dose-only effect, or another doubt; inactive = no such curve, though single readings can be large; an effect the other way counts as inactive or inconclusive. Unless noted, % is set by controls: 0 for no effect and ±100 for the full control effect; potency is the fitted concentration of half-maximal effect.
SMILES,EPAC2 antag,EPAC1 ag val
C=CCCCCCCCCCCCC(O)CC(O)COC(C)=O (stereo not drawn),?,-118%
O=C(O)COc1ccc(C(=O)c2cccs2)c(Cl)c1Cl,-6%,-12%
COCCn1c(=O)c(-c2cccs2)nc2cnc(N(C)C)nc21,43%,112µM*
O=c1cc(O)cc(/C=C/c2ccc(O)c(O)c2)o1,-2%,2%
O=S(=O)(O)Oc1ccc(C(c2ccc(OS(=O)(=O)O)cc2)c2ccccn2)cc1,-11%,22%
Cc1cc2nc3c(=O)[nH]c(=O)nc-3n(C[C@H](O)[C@H](O)[C@H](O)COP(=O)(O)OP(=O)(O)OC[C@H]3O[C@@H](n4cnc5c(N)ncnc54)[C@H](O)[C@@H]3O)c2cc1C,i,112µM*
COc1ccccc1C1CN(CCNC(=O)c2cnsn2)Cc2ccccc2O1 (stereo not drawn),-21%,22%
CC(C)C[C@@H](COc1ccccc1)N1CCN(CCc2ccccc2)CCC1=O,32µM*,-12%
COc1ccc(-c2nc3cc(C)ccc3cc2CN(C(=O)c2cccs2)C2CC2)cc1OC,?,24%
C[C@@H]1CN(Cc2ccc3c(c2)CN(Cc2nc(-c4ccccc4)cs2)CCO3)C[C@H](C)O1,-7%,10%
CCCCCCCCCCCCCCCCCCOCC(COP(=O)([O-])OCC[N+](C)(C)C)OC (stereo not drawn),7%,-24%
CC[C@@H](C(=O)O)[C@@H]1O[C@@H]([C@@H](C)[C@H](O)[C@H](C)C(=O)[C@H](CC)[C@H]2O[C@]3(C=C[C@@H](O)[C@]4(CC[C@@](C)([C@H]5CC[C@](O)(CC)[C@H](C)O5)O4)O3)[C@H](C)C[C@@H]2C)[C@@H](C)C[C@@H]1C,16%,-43%
COc1ccc2[nH]cc(CCNc3ncnc4ccc(-c5cccc(C#N)c5)cc34)c2c1,-23%,24%
CC(C)N=C(N)/N=C(\N)Nc1ccc(Cl)cc1,-10%[56.6 µM],-17%
O=c1c(O)c(-c2cc(O)c(O)c(O)c2)oc2cc(O)cc(O)c12,35µM*!,-6%
CC(C)C(=O)NCC1CCC2(CCN(Cc3ccc(-c4ccccc4Cl)o3)CC2)O1 (stereo not drawn),-9%,12%
c1ccc(-c2csc(-c3nc4ccccc4[nH]3)n2)cc1,-15%,?
CCCCCCCCCCCCCCCCCCN(CCCCCCCCCCCCCCCCCC)c1ccc(/C=C/c2ccnc3ccccc23)cc1,-27%,-17%
Cc1ncsc1CCC(=O)N1CCCC(c2nc(-c3ccncc3)ncc2-c2ccccc2)C1 (stereo not drawn),-18%,-3%
CN(C)c1ncc2nc(-c3cccs3)c(=O)n(C3CC3)c2n1,63%,100µM*
Cc1cccc(CNc2nc(-c3cccc(NS(C)(=O)=O)c3)nc3ccccc23)c1,-29%,?
Clc1ccccc1C(c1ccccc1)(c1ccccc1)n1ccnc1,11µM*!,?
CCCCC/C=C\CCC(=O)N[C@H]1[C@H](Oc2c3cc4cc2Oc2ccc(cc2Cl)[C@@H](O[C@@H]2O[C@H](CO)[C@@H](O)[C@H](O)[C@H]2NC(C)=O)[C@@H]2NC(=O)[C@H](NC(=O)[C@@H]4NC(=O)[C@H]4NC(=O)[C@@H](Cc5ccc(c(Cl)c5)O3)NC(=O)[C@H](N)c3ccc(O)c(c3)Oc3cc(O)cc4c3)c3ccc(O)c(c3)-c3c(O[C@H]4O[C@H](CO)[C@@H](O)[C@H](O)[C@@H]4O)cc(O)cc3[C@@H](C(=O)O)NC2=O)O[C@H](CO)[C@@H](O)[C@@H]1O,35%,-122%
O.O.O.O.O.O.O.O=S(=O)([O-])[O-].[Co+2],50µM*,-32%
Cc1ccc(C(=O)Nc2cccc(-c3nc(CNC(=O)c4ccc5ccccc5n4)c(C)o3)c2)s1,-1%,3%
SMILES,EPAC2 antag,EPAC1 ag val
c1cncc(CNc2ccnc(-c3cccnc3)n2)c1,6%,20%
COc1cc(-c2ccc(N=Nc3ccc4c(S(=O)(=O)O)cc(S(=O)(=O)O)c(N)c4c3O)c(OC)c2)ccc1N=Nc1ccc2c(S(=O)(=O)O)cc(S(=O)(=O)O)c(N)c2c1O,28µM*!,5%
COc1ccc(-c2nc3cnc(Nc4ccccc4)nc3n(CCC#N)c2=O)cc1,-4%,112µM*
COc1ccccc1CNc1nc(-c2cccc(NS(C)(=O)=O)c2)nc2ccccc12,-22%,100µM*
COc1cc2c(cc1OC)CN(C(=O)[C@@H]1C[C@H](NCc3cn(C)c4ccccc34)CN1C1Cc3ccccc3C1)CC2,-5%,-1%
COc1ccc(C(=O)N2CCC3(CC2)CN(c2ccncc2)C3)cc1,-30%,100µM*
COc1cc(-c2noc(C)c2-c2ccc3[nH]ccc3c2)cc(OC)c1OC,79µM*,-73%
Clc1ccccc1-c1nccc(-n2ccnc2)n1,-21%,18%
CN1CCN(c2nc(-c3ccc(N(C)C)cc3)nc3ccccc23)CC1,-4%,-8%
C/C1=C2N=C(/C=C3N=C(/C(C)=C4\[N-]C(C(CC(N)=O)C4(C)CCC(=O)NCC(C)OP(=O)([O-])OC4C(CO)OC(n5cnc6cc(C)c(C)cc65)C4O)C4(C)N=C1C(CCC(N)=O)C4(C)CC(N)=O)C(CCC(N)=O)C\3(C)C)C(CCC(N)=O)C/2(C)CC(N)=O.[CH3-].[Co+3] (stereo not drawn),10µM*,2%
CN1CCN(c2ncc3nc(-c4cccs4)c(=O)n(CCc4ccccc4)c3n2)CC1,46%,112µM*
COC(=O)c1ccccc1NS(C)(=O)=O,?,-34%
Cc1cc(-c2ccnc(-n3ncc(C(=O)NCC4COCCO4)c3C)n2)c(C)s1 (stereo not drawn),-9%,-10%
COC(=O)c1ccc(C(=O)NCC2Cc3cc(F)cc(-c4cncnc4)c3O2)cc1 (stereo not drawn),2.5µM*,14%
COc1cccc(-c2nc3cc4c(cc3cc2CN(C(=O)c2csc(C)n2)C2CC2)CCC4)c1OC,-2%,0%
COc1cccc(Nc2ncc3nc(-c4ccc(F)cc4)c(=O)n(CCC#N)c3n2)c1,-19%,112µM*
COc1ccc(S[C@@H]2C[C@@H](C(=O)Nc3ccc4nccnc4c3)N(C3Cc4ccccc4C3)C2)cc1,-22%,-2%
C/C1=C2N=C(/C=C3N=C(/C(C)=C4\[N-][C@@](C)([C@@H]5N=C1[C@](C)(CCC(=O)NCC(C)OP(=O)(O)O[C@H]1[C@@H](O)[C@@H](n6cnc7cc(C)c(C)cc76)O[C@@H]1CO)[C@H]5CC(N)=O)[C@@](C)(CC(N)=O)[C@@H]4CCC(N)=O)[C@@](C)(CC(N)=O)[C@@H]\3CCC(N)=O)C(C)(C)[C@@H]/2CCC(N)=O.CC(=O)O.[Co] (stereo partly drawn),79µM*,-44%
COc1ccc(C(=O)N2CCC3(CCCN(c4cccc(-c5ccccc5)c4)C3)CC2)cc1,-9%,100µM*
COc1ccc2cc(CCC(C)=O)ccc2c1,16µM*!,-37%
COc1ccc2ccc(=O)oc2c1CC=C(C)C,?,-40%
CC(=O)c1ccc2oc3ccccc3c(=O)c2c1,18%,2%
COc1ccc(/C=C/C(=O)c2ccc(OC)cc2OC)cc1,16µM*,14%
OC[C@H]1OC([S-])[C@H](O)[C@@H](O)[C@@H]1O.[Au+] (stereo partly drawn),-28%,6%
O=C1O/C(=C/Br)CCC1c1cccc2ccccc12 (stereo not drawn),4µM*,-1%
SMILES,EPAC2 antag,EPAC1 ag val
COC(=O)/C=C/C(C)=C/C=C/C(C)=C/C=C/C=C(C)/C=C/C=C(C)/C=C/C(=O)O,7%,-32%
C(=C\c1ccnc2ccccc12)/c1ccnc2ccccc12,-34%,-90%
Cc1ccc(CN2CCOc3ccc(CN4CCC(O)(c5cccnc5)CC4)cc3C2)cc1,-20%,-18%
O=C1CCC[C@@H]2CC(N(Cc3cc4ccccc4s3)c3ccccc3)C[C@@H]3CCN1[C@H]23 (stereo partly drawn),-4%,100µM*
C=CCCCCCCCCCCCC(O)CC(O)CO (stereo not drawn) (tested in a mixture with another compound),40µM*,-143%
O=C(NC(c1cccnc1)C(F)(F)F)c1cnn(-c2nccc(-c3cccs3)n2)c1C1CC1 (stereo not drawn),-16%,16%
COC(=O)C[C@](O)(CCCC(C)(C)O)C(=O)O[C@@H]1C(OC)=CC23CCCN2CCc2cc4c(cc2[C@H]13)OCO4 (stereo partly drawn),33%,-18%
CC1(C)C(\C=C/C=C\C=C/C=C2/N(CCCCS(=O)(=O)O)c3ccc4ccccc4c3C2(C)C)=[N+](CCCCS(=O)(=O)[O-])c2ccc3ccccc3c21,-28%,?
CC[C@@H]1/C=C(\C)C[C@H](C)C[C@H](OC)[C@H]2O[C@@](O)(C(=O)C(=O)N3CCCC[C@H]3C(=O)O[C@H](/C(C)=C/[C@@H]3CC[C@@H](Cl)[C@H](OC)C3)[C@H](C)[C@@H](O)CC1=O)[C@H](C)C[C@@H]2OC,11%,9%
COc1cc(C=C2CCC/C(=C\c3ccc(O)c(OC)c3)C2=O)ccc1O,-2%,?

# Compound activity: PubChem, National Center for Advancing Translational Sciences (NCATS)
